Experimental data reported in article PMC7862700, “An all-to-all approach to the identification of sequence-specific readers for epigenetic DNA modifications on cytosine”.

Columns and labels:
Assay in all cases: DAPPL (digital affinity profiling via proximity ligation, sequencing); 10 mM Tris-HCl pH 7.5, 50 mM NaCl, 1 mM DTT, 4% glycerol, room temperature, 30 min; GST-TFs on glutathione beads, 16-mer random dsDNA library, 0.1% formaldehyde crosslink after washing; high values mean tight binding
Details in all cases: protein: recombinant; tags: N-terminal GST; dsDNA, one strand shown
[1] = target: T1, ERF (Homo sapiens, UniProt P50548 1-548)
T1 sequence: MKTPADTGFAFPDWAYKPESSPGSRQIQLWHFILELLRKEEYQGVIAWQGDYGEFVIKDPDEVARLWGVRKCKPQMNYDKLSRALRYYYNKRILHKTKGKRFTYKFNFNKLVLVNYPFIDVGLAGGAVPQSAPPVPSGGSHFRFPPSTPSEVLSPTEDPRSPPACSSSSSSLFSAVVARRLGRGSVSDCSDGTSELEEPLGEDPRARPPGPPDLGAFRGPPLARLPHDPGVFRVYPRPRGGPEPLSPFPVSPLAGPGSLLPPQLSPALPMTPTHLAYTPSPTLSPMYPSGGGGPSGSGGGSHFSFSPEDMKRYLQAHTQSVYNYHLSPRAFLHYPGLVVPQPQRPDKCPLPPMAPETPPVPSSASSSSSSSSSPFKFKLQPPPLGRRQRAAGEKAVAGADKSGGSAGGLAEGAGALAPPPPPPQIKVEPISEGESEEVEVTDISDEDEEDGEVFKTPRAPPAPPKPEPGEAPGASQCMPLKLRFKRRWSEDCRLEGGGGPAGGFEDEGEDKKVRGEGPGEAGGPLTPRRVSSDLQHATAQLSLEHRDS
Procedure, shortened: (§1)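 In yeast, human transcription factors were expressed with a GST fusion, then pulled down on glutathione beads and given DNA barcodes. Pooled with a tag-only sample, they were exposed to 200 nmole of a 16-mer random double-stranded DNA library (Tris/NaCl/DTT/glycerol buffer, room temperature, 30 min), washed, crosslinked with 0.1% formaldehyde, proximity-ligated using BsaI/T4 ligase for 1 h at 37 °C, PCR-amplified and read on an Illumina NextSeq500. Each hexamer's frequency of reads for a factor, divided by the matching frequency for the tag-only sample, gives the binding signal.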

[2] = target: T2, ETV3L (Homo sapiens, UniProt Q6ZN32 1-361)
T2 sequence: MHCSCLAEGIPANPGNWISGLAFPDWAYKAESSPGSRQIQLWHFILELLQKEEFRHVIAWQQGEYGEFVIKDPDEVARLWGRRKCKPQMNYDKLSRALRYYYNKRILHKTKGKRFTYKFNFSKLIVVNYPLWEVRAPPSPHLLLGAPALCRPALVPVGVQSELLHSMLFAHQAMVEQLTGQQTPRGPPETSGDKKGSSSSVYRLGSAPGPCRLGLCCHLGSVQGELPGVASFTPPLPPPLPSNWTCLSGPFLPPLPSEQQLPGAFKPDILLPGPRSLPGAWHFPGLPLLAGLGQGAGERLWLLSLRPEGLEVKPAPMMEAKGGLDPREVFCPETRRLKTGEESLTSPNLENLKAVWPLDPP
Procedure, shortened: as §1

[3] = target: T3, ETS2 (Homo sapiens, UniProt P15036 1-469)
T3 sequence: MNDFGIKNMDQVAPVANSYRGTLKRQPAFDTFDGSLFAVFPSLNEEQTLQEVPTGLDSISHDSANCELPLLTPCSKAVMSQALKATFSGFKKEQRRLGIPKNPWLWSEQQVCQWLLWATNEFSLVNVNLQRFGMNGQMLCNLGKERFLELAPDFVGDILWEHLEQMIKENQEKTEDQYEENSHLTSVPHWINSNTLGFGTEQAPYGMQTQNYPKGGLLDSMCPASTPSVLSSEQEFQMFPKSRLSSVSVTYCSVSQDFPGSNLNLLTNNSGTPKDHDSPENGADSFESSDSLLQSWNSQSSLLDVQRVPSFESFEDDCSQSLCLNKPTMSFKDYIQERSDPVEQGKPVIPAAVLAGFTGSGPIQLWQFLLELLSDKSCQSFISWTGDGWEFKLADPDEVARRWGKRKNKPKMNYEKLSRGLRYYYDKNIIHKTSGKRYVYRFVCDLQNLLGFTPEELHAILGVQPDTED
Procedure, shortened: as §1

[4] = target: T4, SPDEF (Homo sapiens, UniProt O95238 1-335)
T4 sequence: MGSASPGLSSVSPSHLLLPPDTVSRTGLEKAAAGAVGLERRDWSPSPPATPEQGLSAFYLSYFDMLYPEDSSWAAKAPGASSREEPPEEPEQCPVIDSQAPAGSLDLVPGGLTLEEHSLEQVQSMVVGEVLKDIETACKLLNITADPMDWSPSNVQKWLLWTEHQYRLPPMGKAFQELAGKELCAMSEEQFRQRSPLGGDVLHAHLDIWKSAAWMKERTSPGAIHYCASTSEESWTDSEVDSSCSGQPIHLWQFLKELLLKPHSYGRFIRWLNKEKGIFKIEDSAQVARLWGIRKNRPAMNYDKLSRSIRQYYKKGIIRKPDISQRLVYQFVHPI
Procedure, shortened: as §1

[5] = target: T5, ETV7 (Homo sapiens, UniProt Q9Y603 1-341)
T5 sequence: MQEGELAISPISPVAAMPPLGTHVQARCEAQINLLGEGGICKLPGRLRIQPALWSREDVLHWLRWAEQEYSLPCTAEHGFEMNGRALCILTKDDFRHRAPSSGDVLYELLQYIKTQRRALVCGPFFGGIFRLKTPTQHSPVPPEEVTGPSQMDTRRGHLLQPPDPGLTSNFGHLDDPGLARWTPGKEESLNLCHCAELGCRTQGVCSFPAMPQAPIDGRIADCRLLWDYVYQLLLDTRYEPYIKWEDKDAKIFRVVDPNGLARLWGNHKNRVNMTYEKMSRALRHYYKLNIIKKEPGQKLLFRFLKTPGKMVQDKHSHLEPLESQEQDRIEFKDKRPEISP
Procedure, shortened: as §1

[6] = target: T6, ELF5 (Homo sapiens, UniProt Q9UKW6-2 1-255)
T6 sequence: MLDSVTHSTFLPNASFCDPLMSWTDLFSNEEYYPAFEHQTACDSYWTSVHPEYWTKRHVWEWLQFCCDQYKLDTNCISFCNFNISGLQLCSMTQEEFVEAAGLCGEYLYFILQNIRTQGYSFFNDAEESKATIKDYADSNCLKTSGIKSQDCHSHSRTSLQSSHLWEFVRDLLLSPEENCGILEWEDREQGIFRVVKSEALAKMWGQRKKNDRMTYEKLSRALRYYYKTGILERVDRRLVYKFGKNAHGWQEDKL
Procedure, shortened: as §1

[7] = target: T7, ETV3 (Homo sapiens, UniProt P41162-2 1-143)
T7 sequence: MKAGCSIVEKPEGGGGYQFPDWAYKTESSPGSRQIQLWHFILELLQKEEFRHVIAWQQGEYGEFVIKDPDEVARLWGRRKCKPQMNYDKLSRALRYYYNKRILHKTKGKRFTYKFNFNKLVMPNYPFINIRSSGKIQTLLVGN
Procedure, shortened: as §1

[8] = target: ETV6 (Homo sapiens, UniProt P41212 1-452)
ETV6, sequence (P41212 whole entry): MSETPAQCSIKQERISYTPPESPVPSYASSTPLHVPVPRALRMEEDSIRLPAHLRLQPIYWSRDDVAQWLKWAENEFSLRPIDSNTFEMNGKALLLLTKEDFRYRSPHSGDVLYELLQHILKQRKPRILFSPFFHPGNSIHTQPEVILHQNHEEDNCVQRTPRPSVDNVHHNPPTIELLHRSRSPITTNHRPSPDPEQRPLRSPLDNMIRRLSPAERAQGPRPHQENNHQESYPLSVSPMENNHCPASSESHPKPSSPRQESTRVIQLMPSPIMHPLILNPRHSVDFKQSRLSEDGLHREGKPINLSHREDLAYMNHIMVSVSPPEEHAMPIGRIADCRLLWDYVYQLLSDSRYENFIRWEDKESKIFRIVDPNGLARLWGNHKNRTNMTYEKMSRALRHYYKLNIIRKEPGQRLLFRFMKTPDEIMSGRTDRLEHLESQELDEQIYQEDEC
Procedure, shortened: as §1

## TTACAT
[1]
  binding signal: 1.41 fold enrichment (6-mer frequency, TF over GST control)
[2]
  binding signal: 1.26 fold enrichment (6-mer frequency, TF over GST control)
[3]
  binding signal: 1.34 fold enrichment (6-mer frequency, TF over GST control)
[4]
  binding signal: 1.41 fold enrichment (6-mer frequency, TF over GST control)
[5]
  binding signal: 1.2 fold enrichment (6-mer frequency, TF over GST control)
[6]
  binding signal: 1.35 fold enrichment (6-mer frequency, TF over GST control)
[7]
  binding signal: 1.3 fold enrichment (6-mer frequency, TF over GST control)
[8]
  binding signal: 1.27 fold enrichment (6-mer frequency, TF over GST control)

## ATCTTG
[1]
  binding signal: 1.29 fold enrichment (6-mer frequency, TF over GST control)
[2]
  binding signal: 1.31 fold enrichment (6-mer frequency, TF over GST control)
[3]
  binding signal: 1.33 fold enrichment (6-mer frequency, TF over GST control)
[4]
  binding signal: 1.27 fold enrichment (6-mer frequency, TF over GST control)
[5]
  binding signal: 1.24 fold enrichment (6-mer frequency, TF over GST control)
[6]
  binding signal: 1.23 fold enrichment (6-mer frequency, TF over GST control)
[7]
  binding signal: 1.37 fold enrichment (6-mer frequency, TF over GST control)
[8]
  binding signal: 1.18 fold enrichment (6-mer frequency, TF over GST control)

## CCTTGC
[1]
  binding signal: 1.43 fold enrichment (6-mer frequency, TF over GST control)
[2]
  binding signal: 1.42 fold enrichment (6-mer frequency, TF over GST control)
[3]
  binding signal: 1.22 fold enrichment (6-mer frequency, TF over GST control)
[4]
  binding signal: 1.34 fold enrichment (6-mer frequency, TF over GST control)
[5]
  binding signal: 1.41 fold enrichment (6-mer frequency, TF over GST control)
[6]
  binding signal: 1.28 fold enrichment (6-mer frequency, TF over GST control)
[7]
  binding signal: 1.35 fold enrichment (6-mer frequency, TF over GST control)
[8]
  binding signal: 1.21 fold enrichment (6-mer frequency, TF over GST control)

## AAGTTC
[1]
  binding signal: 1.31 fold enrichment (6-mer frequency, TF over GST control)
[2]
  binding signal: 1.5 fold enrichment (6-mer frequency, TF over GST control)
[3]
  binding signal: 1.55 fold enrichment (6-mer frequency, TF over GST control)
[4]
  binding signal: 1.54 fold enrichment (6-mer frequency, TF over GST control)
[5]
  binding signal: 1.4 fold enrichment (6-mer frequency, TF over GST control)
[6]
  binding signal: 1.57 fold enrichment (6-mer frequency, TF over GST control)
[7]
  binding signal: 1.48 fold enrichment (6-mer frequency, TF over GST control)
[8]
  binding signal: 1.52 fold enrichment (6-mer frequency, TF over GST control)

## GCTTGC
[1]
  binding signal: 1.24 fold enrichment (6-mer frequency, TF over GST control)
[2]
  binding signal: 1.29 fold enrichment (6-mer frequency, TF over GST control)
[3]
  binding signal: 1.24 fold enrichment (6-mer frequency, TF over GST control)
[4]
  binding signal: 1.22 fold enrichment (6-mer frequency, TF over GST control)
[5]
  binding signal: 1.21 fold enrichment (6-mer frequency, TF over GST control)
[6]
  binding signal: 1.03 fold enrichment (6-mer frequency, TF over GST control)
[7]
  binding signal: 1.19 fold enrichment (6-mer frequency, TF over GST control)
[8]
  binding signal: 1.15 fold enrichment (6-mer frequency, TF over GST control)

## GAACAA
[1]
  binding signal: 1.24 fold enrichment (6-mer frequency, TF over GST control)
[2]
  binding signal: 1.2 fold enrichment (6-mer frequency, TF over GST control)
[3]
  binding signal: 1.22 fold enrichment (6-mer frequency, TF over GST control)
[4]
  binding signal: 1.14 fold enrichment (6-mer frequency, TF over GST control)
[5]
  binding signal: 1.17 fold enrichment (6-mer frequency, TF over GST control)
[6]
  binding signal: 1.23 fold enrichment (6-mer frequency, TF over GST control)
[7]
  binding signal: 1.18 fold enrichment (6-mer frequency, TF over GST control)
[8]
  binding signal: 1.25 fold enrichment (6-mer frequency, TF over GST control)

## TAAAAA
[1]
  binding signal: 1.37 fold enrichment (6-mer frequency, TF over GST control)
[2]
  binding signal: 1.37 fold enrichment (6-mer frequency, TF over GST control)
[3]
  binding signal: 1.33 fold enrichment (6-mer frequency, TF over GST control)
[4]
  binding signal: 1.32 fold enrichment (6-mer frequency, TF over GST control)
[5]
  binding signal: 1.31 fold enrichment (6-mer frequency, TF over GST control)
[6]
  binding signal: 1.29 fold enrichment (6-mer frequency, TF over GST control)
[7]
  binding signal: 1.25 fold enrichment (6-mer frequency, TF over GST control)
[8]
  binding signal: 1.26 fold enrichment (6-mer frequency, TF over GST control)

## CTTAGA
[1]
  binding signal: 1.18 fold enrichment (6-mer frequency, TF over GST control)
[2]
  binding signal: 1.17 fold enrichment (6-mer frequency, TF over GST control)
[3]
  binding signal: 1.06 fold enrichment (6-mer frequency, TF over GST control)
[4]
  binding signal: 1.16 fold enrichment (6-mer frequency, TF over GST control)
[5]
  binding signal: 1.07 fold enrichment (6-mer frequency, TF over GST control)
[6]
  binding signal: 1.04 fold enrichment (6-mer frequency, TF over GST control)
[7]
  binding signal: 1.07 fold enrichment (6-mer frequency, TF over GST control)
[8]
  binding signal: 1.11 fold enrichment (6-mer frequency, TF over GST control)

## TAAATG
[1]
  binding signal: 1.24 fold enrichment (6-mer frequency, TF over GST control)
[2]
  binding signal: 1.39 fold enrichment (6-mer frequency, TF over GST control)
[3]
  binding signal: 1.38 fold enrichment (6-mer frequency, TF over GST control)
[4]
  binding signal: 1.35 fold enrichment (6-mer frequency, TF over GST control)
[5]
  binding signal: 1.31 fold enrichment (6-mer frequency, TF over GST control)
[6]
  binding signal: 1.16 fold enrichment (6-mer frequency, TF over GST control)
[7]
  binding signal: 1.31 fold enrichment (6-mer frequency, TF over GST control)
[8]
  binding signal: 1.31 fold enrichment (6-mer frequency, TF over GST control)
